Where “and” joins values, the source holds several entries; their conditions need not be identical. Equal values may be shown once. A structure can be active in one record and inactive in another. Calls of active or inactive are those of the source. Rule for the calls: active = hit-call score of the fitted dose curve at least 0.9, where 1 is the maximum; inactive = score below 0.9.
Tests used:
[1] = read-out: Interleukin-8 (IL8), CXCL8 (gene 3576); assay: BSK_MyoF_IL8: BioMAP Diversity Plus: MyoF Assay for Interleukin-8 (IL8) Biomarker Activity (AID 2284261); settings: primary human lung fibroblasts
Summary of the method: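 ELISA read-out of IL-8 from primary human lung fibroblasts, 24 h post-dose; positive-direction curve fitting relative to DMSO vehicle baseline.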

Decorin, DCN (gene 1634) = assay: BSK_MyoF_Decorin: BioMAP Diversity Plus: MyoF Assay for Decorin Biomarker Activity (AID 2284265); settings: primary human lung fibroblasts
Summary of the method: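 Human lung fibroblasts in the MyoF system were exposed to compound for 24 h, after which decorin was quantified by ELISA. Activity was fitted in the positive direction relative to DMSO negative control.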

[2] = BSK_MyoF_SRB: Viability Assessment in the BioMAP Diversity Plus: MyoF Assay (AID 2284267); settings: primary human lung fibroblasts;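 note: total protein by SRB absorbance in parallel cultures as cytotoxicity measure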
Summary of the method: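 Cytotoxicity read-out: after 10% TCA fixation, parallel human lung fibroblast cultures were stained with 0.1% SRB at 24 h post-dosing and read at 560 nm; DMSO served as baseline.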

CD69, CD69 (gene 969) = assay: BSK_IMphg_CD69: BioMAP Diversity Plus: IMphg Assay for CD69 Biomarker Activity (AID 2284257); settings: primary human endothelial cells with macrophages
Summary of the method: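 Readout is ELISA for CD69 in primary human venular endothelial cell/macrophage co-culture, taken at 24 h post-dosing. SRB staining of parallel cultures gauged overt cytotoxicity; signal increase versus DMSO defined activity.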

[3] = read-out: Eotaxin 3, CCL26 (gene 10344); assay: BSK_BF4T_Eotaxin3: BioMAP Diversity Plus: BF4T Assay for Eotaxin 3 Biomarker Activity (AID 2284258); settings: primary human bronchial epithelial cells with fibroblasts
Summary of the method: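 ELISA measurement of Eotaxin-3 after 24 h chemical exposure in a bronchial epithelial/dermal fibroblast co-culture, with DMSO as baseline. Parallel SRB staining (0.1% SRB after 10% TCA fixation, 560 nm) flagged overt cytotoxicity.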

[4] = read-out: Intercellular Adhesion Molecule 1 (ICAM1), ICAM1 (gene 3383); assay: BSK_BF4T_ICAM1: BioMAP Diversity Plus: BF4T Assay for Intercellular Adhesion Molecule 1 (ICAM1) Biomarker Activity (AID 2284260); settings: primary human bronchial epithelial cells with fibroblasts
Summary of the method: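 ICAM-1 levels measured by ELISA after 24 h chemical treatment of bronchial epithelial cell/dermal fibroblast co-cultures, read against DMSO baseline. Overt cytotoxicity checked in parallel cultures by sulforhodamine B staining.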

CD90, THY1 (gene 7070) = assay: BSK_BF4T_CD90: BioMAP Diversity Plus: BF4T Assay for CD90 Biomarker Activity (AID 2284262); settings: primary human bronchial epithelial cells with fibroblasts
Summary of the method: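 CD90 levels by ELISA after 24 h treatment of human bronchial epithelial cell/dermal fibroblast cultures, analysed versus DMSO. Overt cytotoxicity checked in parallel cultures by sulforhodamine B staining.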

[5] = read-out: Interleukin-8 (IL8), CXCL8 (gene 3576); assay: BSK_BF4T_IL8: BioMAP Diversity Plus: BF4T Assay for Interleukin-8 (IL8) Biomarker Activity (AID 2284263); settings: primary human bronchial epithelial cells with fibroblasts
Summary of the method: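 Human bronchial epithelial cells with dermal fibroblasts co-culture; IL-8 measured by ELISA 24 hours after dosing, fitted vs DMSO. Cytotoxicity tracked in parallel cultures by SRB total-protein staining.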

[6] = read-out: Interleukin-1 alpha (IL1a), IL1A (gene 3552); assay: BSK_BF4T_IL1a: BioMAP Diversity Plus: BF4T Assay for Interleukin-1 alpha (IL1a) Biomarker Activity (AID 2284264); settings: primary human bronchial epithelial cells with fibroblasts
Summary of the method: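 ELISA read-out of IL-1α from bronchial epithelial cell/dermal fibroblast co-cultures 24 h after compound addition. Increases scored against DMSO negative control. Cytotoxicity monitored by sulforhodamine B staining of parallel cultures.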

KRT18 (gene 3875) = assay: BSK_BF4T_Keratin818: BioMAP Diversity Plus: BF4T Assay for Keratin 818 Biomarker Activity (AID 2284266); settings: primary human bronchial epithelial cells with fibroblasts
Summary of the method: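 Keratin 8/18 levels quantified by ELISA after 24 h chemical treatment of bronchial epithelial cell/dermal fibroblast co-cultures, fitted in positive direction relative to DMSO. Parallel SRB staining tracks overt cytotoxicity.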

Measured: AC50

ClC(Cl)=C(c1ccc(Cl)cc1)c1ccccc1Cl
active: [1] 9.75 µM | Decorin, DCN (gene 1634) 9.47 µM | [2] 6.71 µM

COC(=O)C(F)(F)C(F)(F)OC(F)(C(F)(F)F)C(F)(F)OC(F)=C(F)F (stereo not drawn)
inactive: CD69, CD69 (gene 969) | [3] | [4] | [1] | CD90, THY1 (gene 7070) | [5] | [6] | Decorin, DCN (gene 1634) | KRT18 (gene 3875) | [2]
active: [1] 1.29 µM

O=S1(=O)OCC2C(CO1)C1(Cl)C(Cl)=C(Cl)C2(Cl)C1(Cl)Cl (stereo not drawn)
inactive: [1] | Decorin, DCN (gene 1634) | [2]

O=P(OCC(Br)CBr)(OCC(Br)CBr)OCC(Br)CBr (stereo not drawn)
inactive: [1] | Decorin, DCN (gene 1634) | [2]

OCC(F)(F)OC(F)(F)C(F)(F)OC(F)(F)C(F)(F)OC(F)(F)F
active: CD69, CD69 (gene 969) 48.6 µM and 7.29 µM | [3] 49.2 µM | [5] 42.8 µM and 39.6 µM | [2] 21.9 µM and 21.6 µM
inactive: [3] | [4] | [1] | CD90, THY1 (gene 7070) | [6] | Decorin, DCN (gene 1634) | KRT18 (gene 3875)

N#Cc1cc([N+](=O)[O-])ccc1N
inactive: [1] | Decorin, DCN (gene 1634) | [2]

C=CC(=O)OCC(F)(F)C(F)F
active: [4] 13.9 µM and 22.8 µM | [2] 41.2 µM
inactive: CD69, CD69 (gene 969) | [3] | [1] | CD90, THY1 (gene 7070) | [5] | [6] | Decorin, DCN (gene 1634) | KRT18 (gene 3875) | [2]

CCOP(=S)(OCC)SCSc1ccc(Cl)cc1
inactive: [1] | Decorin, DCN (gene 1634) | [2]

Cc1ccc2c(c1N)C(=O)c1ccccc1C2=O
inactive: [1] | Decorin, DCN (gene 1634) | [2]

COP(=O)(O)OC
inactive: [1] | Decorin, DCN (gene 1634) | [2]

O=S(=O)(F)C(F)(F)C(F)(F)C(F)(F)C(F)(F)C(F)(F)C(F)(F)C(F)(F)C(F)(F)F
inactive: all assays above

C=CC(=O)OCC(CC)(COC(=O)C=C)COC(=O)C=C
active: [1] 5.17 µM | Decorin, DCN (gene 1634) 3.09 µM | [2] 2.91 µM

CCCCOCCOP(=O)(OCCOCCCC)OCCOCCCC
inactive: [1] | Decorin, DCN (gene 1634) | [2]

CCCCC(CC)COP(=O)(Oc1ccccc1)Oc1ccccc1 (stereo not drawn)
active: [1] 0.145 µM | Decorin, DCN (gene 1634) 5.87 µM | [2] 8.43 µM

CC(O)C(F)(F)C(F)(F)F (stereo not drawn)
inactive: all assays above

CCOP(=S)(NC(C)C)Oc1ccccc1C(=O)OC(C)C (stereo not drawn)
inactive: [1] | Decorin, DCN (gene 1634) | [2]

N#Cc1c(-c2ccc(Cl)cc2)[nH]c(C(F)(F)F)c1Br
active: [1] 0.17 µM | [2] 0.802 µM
inactive: Decorin, DCN (gene 1634)

CC(C)Nc1ccc(Nc2ccccc2)cc1
inactive: [1] | Decorin, DCN (gene 1634)
active: [2] 20 µM

CCCCC(CC)COC(=O)c1c(Br)c(Br)c(Br)c(Br)c1C(=O)OCC(CC)CCCC (stereo not drawn)
inactive: [1] | Decorin, DCN (gene 1634) | [2]

CC(C)(C)c1ccccc1OP(=O)(Oc1ccccc1)Oc1ccccc1
active: [2] 20 µM
inactive: [1] | Decorin, DCN (gene 1634)

OCC(F)(F)OC(F)(F)C(F)(F)OC(F)(F)CO
inactive: all assays above

Source: PubChem BioAssay (EPA / NIEHS)
